In all, about 370,000 compounds went through this assay and about 5,400 (1.5%) were called active. For the sample, actives were picked, then their nearest neighbours and some compounds at random. Values without a mark were called inactive.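 How the source made its calls: active means activation above the mean of all tested compounds plus 3 SD (cut at about 5.5% in these data); inactive means the rest.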
Each compound was assayed on DAF-12 nuclear receptor (Haemonchus contortus) (assay: hcDAF-12 driven luciferase reporter activation – cell-based, luminescence, HEK293, lit1-tk-luc reporter, primary screen (AID 652067;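 further: 100% = response to 3 µM Δ7-dafachronic acid high control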)). Details: HEK293 hcDAF-12 lit1-tk-luc reporter, at 6.8 µM, active compounds read high, 0% DMSO, 100% Δ7-dafachronic acid.
Work on COC(=O)c1ccc(CNC(=O)c2ccc3oc(C(C)C)nc3c2)cc1 yielded an activation of 0.43%.
Work on CC(C)(C)n1nc(C2CC2)c(Br)c1NC(=O)c1ccccc1F yielded an activation of -0.41%.
In the case of COC(C(=O)Nc1ccc(S(=O)(=O)Nc2ccc(C)c(C)c2)cc1)c1ccccc1 (stereo not drawn), the activation is reported as 0.37%.
For CCOc1ccc(/C(O)=C2\C(=O)C(=O)N(c3ccc(OC)cc3)C2c2ccccc2[N+](=O)[O-])cc1 (stereo not drawn), the activation was 6.27% (active).
Compound CCC1C(=O)c2ccccc2N(C)C1=O (stereo not drawn) has an activation of 4.03%.
For Clc1ccc(Nc2ccc3ccccc3n2)cc1, the activation was 17.1% (active).
O=C(Nc1cc(Cl)cc(Cl)c1)OCCN1CCCC12CCC(c1ccccc1)CC2 (stereo not drawn) showed an activation of -0.18%.
Brc1ccc(COCCc2cn(Cc3ccccc3)c3ccccc23)cc1 gave an activation of -0.22%.
With C=CC1=CCN(S(=O)(=O)C(C)(C)C)[C@@H]1CCO the activation was -0.05%.
With Cc1cccc(C(=O)N2CCc3c([nH]c4ccccc34)C2CC(C)C)n1 (stereo not drawn) the activation was 6.78% (active).
C#CCNC(=O)C[C@H]1C[C@@]2(C(=O)OC)C(=C[C@H](C(C)C)O[C@@H]2C2CC2)N(Cc2ccco2)C1=O gave an activation of -0.47%.
With O=C(NCc1cccnc1)c1nc(-c2cccs2)no1 the activation was 5.95% (active).
Work on O=C(N=C1SC2CS(=O)(=O)CC2N1c1cc(Cl)ccc1Cl)C1CC1 (stereo not drawn) yielded an activation of -1%.
Cc1ccccc1NC(=O)Cn1nnc(-c2ccccc2F)n1 showed an activation of 1.07%.
With Nn1c(SCC(=O)Nc2ccc(S(N)(=O)=O)cc2)nnc1-c1n[nH]c2c1CCC2 the activation was -1.75%.
In the case of COc1ccc(S(=O)(=O)NCCc2cc3ccc(C)c(C)c3[nH]c2=O)cc1, the activation is reported as -0.62%.
Compound CCSc1ccccc1C(=O)NCc1ccc(OC)cc1 has an activation of -0.9%.
O=S1(=O)c2ccc(Br)cc2OC[C@@H](Cc2ccccc2)N1Cc1cn(Cc2ccco2)nn1 showed an activation of -3.82%.
COc1cc(OC)cc(-c2nc(=S)n3ccsc3n2)c1 gave an activation of 1.3%.
In the case of Cc1cccc(-c2nc3ccccc3c(=O)n2NC(=O)Cc2ccc(Cl)cc2)c1, the activation is reported as 6.73% (active).
Compound COc1ccc(Cn2cc(CN3[C@@H](CC(C)C)COc4cc(Br)ccc4S3(=O)=O)nn2)cc1 has an activation of -0.96%.
CC(C)[C@H]1COCCS(=O)(=O)N1Cc1ccccc1-c1cccc2c1sc1ccccc12 showed an activation of 1.38%.
With O=C(CSc1nnc(-c2ccccc2)n1Cc1ccco1)Nc1ccccc1-c1ccccc1 the activation was -2.62%.
For NC(=O)c1c(NC(=O)c2ccccc2)sc2c1CCCC2, the activation was 7.46% (active).
Cc1c(Br)c([N+](=O)[O-])nn1CC(=O)N1CCN(Cc2ccccc2)CC1 was tested, and the activation was -0.25%.
With Cc1ccc(C)c(N2CCN(C(=O)CCc3nc(-c4cccc(C(F)(F)F)c4)no3)CC2)c1 the activation was 6.2% (active).
With Nc1ccccc1/C=N\N=C/c1ccccc1N the activation was 8.99% (active).
CCc1ccccc1NC(=O)NCCN1CCCCC1 gave an activation of -0.86%.
With C/C(=N\c1nc2ccccc2n1C)c1cc(Cl)ccc1O the activation was 4.18%.
In the case of CC(C)CNc1cccc2c1S(=O)(=O)N[C@H](C)CO2, the activation is reported as -1.2%.
Compound COC(=O)C[C@@H]1CC[C@H]2[C@@H](COc3ccc(NS(=O)(=O)CC(F)(F)F)cc3C(=O)N2C)O1 has an activation of -1.05%.
Work on S=c1c2[nH]cnc2ncn1CCSc1ncnc2nc[nH]c12 yielded an activation of -0.28%.
COC(=O)c1c(-c2ccc(OC)cc2)c2c(c3c4ccccc4n(S(=O)(=O)c4ccc(C)cc4)c13)C(=O)N(C)C2 was tested, and the activation was 1.29%.
Work on Cc1oc(CC(C)C)c(CN2CCCC2)c1C(=O)O yielded an activation of -1.65%.
Compound O=C1Nc2ccccc2OC1CC(=O)N1CCCCCCC1 (stereo not drawn) has an activation of 1.16%.
Compound COc1cccc(/C=C/C(=O)Nc2ccc3c(c2)OCCO3)c1 has an activation of 3.26%.
For COC(=O)[C@@]12CCCCC3=C1N(CCC3)C(=O)[C@H]2CC(=O)NCc1cccc2ccccc12, the activation was -2.45%.
CCn1c(SCCC(C)C)nnc1-c1c[nH]c2ccccc12 gave an activation of -1.13%.
COc1cccc(-c2nc3cc(C)ccc3o2)c1 was tested, and the activation was 14.7% (active).
In the case of CC(c1ccc(N)cc1)c1cn(C)c2ccccc12 (stereo not drawn), the activation is reported as -2.32%.
CCOC(=O)[C@@]12CCC3=C1N(CCC3)C(=O)[C@H](CC(=O)N1CCN(C(=O)c3ccco3)CC1)C2 was tested, and the activation was 0.92%.
CC(=O)Nc1cccc(-c2csc(Nc3cccc(C)n3)n2)c1 was tested, and the activation was 6.6% (active).
CCOc1ccc(-n2c(SCC(=O)Nc3cc(C)c(NC(=O)c4ccccc4)cc3OC)nnc2-c2cccc(Cl)c2)cc1 showed an activation of -2.73%.
With O=c1[nH]c(CCl)nc2cc(-c3ccc(Cl)cc3)sc12 the activation was 7.46% (active).
Work on CCOC(=O)c1cnn(Cc2ccccc2Cl)c1N yielded an activation of 1.1%.
O=C(CC1SCCNC1=O)Nc1ccc(Cl)cc1 (stereo not drawn) was tested, and the activation was 1.04%.
O=C1c2ccccc2C(c2nc3ccccc3[nH]2)N1c1ccccc1 (stereo not drawn) gave an activation of -0.51%.
Work on O=C(CCS(=O)(=O)c1ccccc1)Nc1ccc(Cl)c(Cl)c1 yielded an activation of 0.35%.
In the case of COP(=O)(O)CNC(=O)OCc1ccccc1, the activation is reported as -1.19%.
For O=S(=O)(c1ccccc1)N1CCC(c2nc3ccccc3o2)CC1, the activation was 2.42%.
COc1ccc(OCc2cc(C(=O)NCC3(C)COC3)no2)c(Cl)c1 was tested, and the activation was 1.3%.
Compound O=C(Cn1cnc([N+](=O)[O-])n1)NCCc1ccccc1 has an activation of 1.32%.
Compound COc1ccc2c(c1)N(C)/C(=C1/SC(=S)N(NC(C)=O)C1=O)S2 has an activation of -1.24%.
With COc1cccc(/C=C2\CC3(OC(C)=O)CCCN2C3)c1 (stereo not drawn) the activation was -1.14%.
O=C(CN1CCC(NC(=O)NCc2ccccc2)CC1)Nc1ccc2c(c1)OCCO2 was tested, and the activation was -0.83%.
Compound Cc1ccc2nc(-c3ccc(CN4CCC(n5cc(-c6ccccc6)[nH]c5=O)CC4)cc3)c(-c3ccccc3)nc2c1 has an activation of -2.64%.
Work on COc1ccc(CNS(=O)(=O)c2cc(Br)ccc2Br)cc1 yielded an activation of -0.97%.
With COc1ccc(C2Nc3ccccc3C(=O)N2Cc2cccs2)cc1COc1c(C)cccc1C (stereo not drawn) the activation was -0.71%.
